Data reported in the supplement of paper PMC7156485.
± gives the standard deviation of the averaged measurements.

System: HCC1569
Assay: cell number relative to DMSO (% of DMSO); higher = more cells (less growth inhibition / toxicity)
Conditions: concentration: 10 µM; 24 h
Method in brief: (§1)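 Using 384-well plates with 800 cells per well in RPMI plus 10% FBS, HCC1569 and TDF cells were exposed to compounds at 10 µM, in triplicate, for 24 h at 37 °C. Imaging of six fields per well at ×10 followed H1.0 and DAPI staining. The reported quantity, H1.0 nuclear intensity or cell number, is a median of replicates given as percent of the plate control, and HCC1569 values were smoothed for positional effects.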
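Further: TDF denotes transformed human dermal fibroblasts of mesenchymal origin.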

Row | Structure (SMILES) | cell number
1 | CC(C[N+](C)(C)C)OC(N)=O (stereo not drawn) [Carbamyl-beta-methylcholine] | 105
2 | NC(CCC(=O)NC(CSN=O)C(=O)NCC(=O)O)C(=O)O (stereo not given) [S-Nitrosoglutathione] | 104
3 | Cl.NO [Hydroxylamine hydrochloride] | 96.2
4 | CCCCCC=CCC(O)C=Cc1cccc(CC(O)CCCCO)n1 (stereo not given) | 98.7 ± 2
5 | Nc1ccc(S(=O)(=O)Nc2ncccn2)cc1 [Sulfadiazine] | 101
6 | CS(=O)(=O)O.C[C@H](NCc1ccc(OCc2cccc(F)c2)cc1)C(N)=O | 99.7
7 | C#CC(N)CCC(=O)O (stereo not given) [gamma-Acetylinic GABA] | 103
8 | N=C1Sc2ccccc2C2=NCCCN12 | 100
9 | O=C(NCCN1CCC(n2c(=O)[nH]c3cc(Cl)ccc32)CC1)c1ccc(F)cc1 | 91.9
10 | Nc1nc(=O)c2nc(Br)n(C3OC4COP(=O)([O-])OC4C3O)c2[nH]1.[Na+] (stereo not given) [8-Bromo-cGMP sodium] | 101
11 | COC(=O)NC(C(=O)NC(Cc1ccccc1)C(O)CN(Cc1ccc(-c2ccccn2)cc1)NC(=O)C(NC(=O)OC)C(C)(C)C)C(C)(C)C (stereo not given) [Atazanavir] | 92.7
12 | O=C1NCCN1CCN1CCC(c2cn(-c3ccc(F)cc3)c3ccc(Cl)cc23)CC1 | 66.8
13 | CCCCCCCCCCCCCCCCCCCCCC(=O)O [Docosanoic acid] | 101
14 | COc1ccc(-c2ccc3cc(C(=O)O)ccc3c2)cc1C12CC3CC(CC(C3)C1)C2 [Adapalene] | 85.4
15 | Cl.c1ccc2c(c1)CCCC2C1=NCCN1 (stereo not given) [Tetrahydrozoline hydrochloride] | 101
16 | Nc1cc(-c2ccncc2)c[nH]c1=O [amrinone] | 99.8
17 | CN(C)CCCOC1C(C(O)CO)OC2OC(C)(C)OC21.Cl (stereo not given) [Amiprilose hydrochloride] | 101
18 | O=C(NCCCCCCNC(=O)ON=C1CCCCC1)ON=C1CCCCC1 | 96.6
19 | Cn1c2ccccc2c2c3c(c4c5ccccc5n(CCC#N)c4c21)CNC3=O | 94.3
20 | O=C1CC(c2ccccc2)Oc2cc(O)cc(O)c21 (stereo not given) [Pinocembrin] | 106

Row | Structure (SMILES) | cell number
21 | CC1OC(n2cc(F)c(=O)[nH]c2=O)C(O)C1O (stereo not given) [Doxifluridine] | 88.3
22 | N[C@H](CCC(=O)NCS(=O)(=O)O)C(=O)O [gamma-D-Glutamylaminomethylsulfonic acid] | 101
23 | O=c1c(O)c(-c2cc(O)c(O)c(O)c2)oc2cc(O)ccc12 [Robinetine] | 99
24 | CCCCc1oc2ccccc2c1C(=O)c1cc(I)c(OCCN(CC)CC)c(I)c1.Cl [Amiodarone hydrochloride] | 98.5
25 | CCCCOc1cc(CC2CNC(=O)N2)ccc1OC (stereo not given) | 101
26 | O=c1oc2cc(O)ccc2c2oc3cc(O)ccc3c12 [Coumestrol] | 99.9
27 | COc1cc2nccc(Oc3ccc(NC(=O)Nc4ccc(F)cc4F)c(F)c3)c2cc1OC | 74.9
28 | CCCCC=CCCCCCCCC(=O)O [9(Z)-Tetradecenoic acid] | 98.2
29 | COc1ccc2cc(C(C)C(=O)O)ccc2c1 (stereo not given) [Naproxen] | 99.9
30 | CCC(CCC(C)C1CCC2C3CC=C4CC(O)CCC4(C)C3CCC12C)C(C)C (stereo not given) | 99.8
31 | CCCCN1CCC(n2c(=O)[nH]c3ccccc32)CC1.O=C(O)C(=O)O [NS 521 oxalate] | 98
32 | Cl.Cl.Cl.Ic1ccc(N2CCN(Cc3c[nH]c4ncccc34)CC2)cc1 [L-750,667 trihydrochloride] | 103
33 | CC12CCC(=O)C=C1CCC1C2CCC2(C)C1CCC2(O)C(=O)CO (stereo not given) [Cortexolone] | 98.2
34 | Nc1c2c(nc3ccccc13)CCCC2O.O=C(O)C=CC(=O)O (stereo not given) [Hydroxytacrine] | 106
35 | CC(CN1c2ccccc2Sc2ccccc21)N(C)C.Cl (stereo not given) [Promethazine hydrochloride] | 105
36 | N#Cc1c(O)c2c(-c3ccc(-c4ccccc4O)cc3)csc2[nH]c1=O | 102
37 | Cn1c(=O)c2[nH]c(-c3ccccc3)nc2n(C)c1=O [1,3-Dimethyl-8-phenylxanthine] | 105
38 | O=C(Nc1cccc2c(=O)cc(-c3nn[nH]n3)oc12)c1ccc(OCCCCc2ccccc2)cc1 [Pranlukast] | 101
39 | COc1ccc(C(=O)Nc2sc3c(c2C(N)=O)CCCC3)cc1OC [Flt-3 Inhibitor] | 96.7
40 | C#CCN1C(C)=C(C(=O)OC)C(c2cccc([N+](=O)[O-])c2)C(C(=O)OCC)=C1C (stereo not given) | 97.2

System: TDF
Assay: as above
Conditions: concentration: 10 µM; 24 h
Method in brief: as §1

Row | Structure (SMILES) | cell number
41 | CC(C[N+](C)(C)C)OC(N)=O (stereo not drawn) [Carbamyl-beta-methylcholine] | 99.5
42 | NC(CCC(=O)NC(CSN=O)C(=O)NCC(=O)O)C(=O)O (stereo not given) [S-Nitrosoglutathione] | 102
43 | Cl.NO [Hydroxylamine hydrochloride] | 95.5
44 | CCCCCC=CCC(O)C=Cc1cccc(CC(O)CCCCO)n1 (stereo not given) | 108 ± 4.7
45 | Nc1ccc(S(=O)(=O)Nc2ncccn2)cc1 [Sulfadiazine] | 108
46 | CS(=O)(=O)O.C[C@H](NCc1ccc(OCc2cccc(F)c2)cc1)C(N)=O | 102
47 | C#CC(N)CCC(=O)O (stereo not given) [gamma-Acetylinic GABA] | 99.9
48 | N=C1Sc2ccccc2C2=NCCCN12 | 99.9
49 | O=C(NCCN1CCC(n2c(=O)[nH]c3cc(Cl)ccc32)CC1)c1ccc(F)cc1 | 98
50 | Nc1nc(=O)c2nc(Br)n(C3OC4COP(=O)([O-])OC4C3O)c2[nH]1.[Na+] (stereo not given) [8-Bromo-cGMP sodium] | 100
51 | COC(=O)NC(C(=O)NC(Cc1ccccc1)C(O)CN(Cc1ccc(-c2ccccn2)cc1)NC(=O)C(NC(=O)OC)C(C)(C)C)C(C)(C)C (stereo not given) [Atazanavir] | 79.8
52 | O=C1NCCN1CCN1CCC(c2cn(-c3ccc(F)cc3)c3ccc(Cl)cc23)CC1 | 39.3
53 | CCCCCCCCCCCCCCCCCCCCCC(=O)O [Docosanoic acid] | 104
54 | COc1ccc(-c2ccc3cc(C(=O)O)ccc3c2)cc1C12CC3CC(CC(C3)C1)C2 [Adapalene] | 88.7
55 | Cl.c1ccc2c(c1)CCCC2C1=NCCN1 (stereo not given) [Tetrahydrozoline hydrochloride] | 98.1
56 | Nc1cc(-c2ccncc2)c[nH]c1=O [amrinone] | 105
57 | CN(C)CCCOC1C(C(O)CO)OC2OC(C)(C)OC21.Cl (stereo not given) [Amiprilose hydrochloride] | 106
58 | O=C(NCCCCCCNC(=O)ON=C1CCCCC1)ON=C1CCCCC1 | 100
59 | Cn1c2ccccc2c2c3c(c4c5ccccc5n(CCC#N)c4c21)CNC3=O | 30.5
60 | O=C1CC(c2ccccc2)Oc2cc(O)cc(O)c21 (stereo not given) [Pinocembrin] | 100

Row | Structure (SMILES) | cell number
61 | CC1OC(n2cc(F)c(=O)[nH]c2=O)C(O)C1O (stereo not given) [Doxifluridine] | 107
62 | N[C@H](CCC(=O)NCS(=O)(=O)O)C(=O)O [gamma-D-Glutamylaminomethylsulfonic acid] | 109
63 | O=c1c(O)c(-c2cc(O)c(O)c(O)c2)oc2cc(O)ccc12 [Robinetine] | 105
64 | CCCCc1oc2ccccc2c1C(=O)c1cc(I)c(OCCN(CC)CC)c(I)c1.Cl [Amiodarone hydrochloride] | 92
65 | CCCCOc1cc(CC2CNC(=O)N2)ccc1OC (stereo not given) | 110
66 | O=c1oc2cc(O)ccc2c2oc3cc(O)ccc3c12 [Coumestrol] | 91.8
67 | COc1cc2nccc(Oc3ccc(NC(=O)Nc4ccc(F)cc4F)c(F)c3)c2cc1OC | 59.9
68 | CCCCC=CCCCCCCCC(=O)O [9(Z)-Tetradecenoic acid] | 105
69 | COc1ccc2cc(C(C)C(=O)O)ccc2c1 (stereo not given) [Naproxen] | 83.8
70 | CCC(CCC(C)C1CCC2C3CC=C4CC(O)CCC4(C)C3CCC12C)C(C)C (stereo not given) | 92.5
71 | CCCCN1CCC(n2c(=O)[nH]c3ccccc32)CC1.O=C(O)C(=O)O [NS 521 oxalate] | 102
72 | Cl.Cl.Cl.Ic1ccc(N2CCN(Cc3c[nH]c4ncccc34)CC2)cc1 [L-750,667 trihydrochloride] | 101
73 | CC12CCC(=O)C=C1CCC1C2CCC2(C)C1CCC2(O)C(=O)CO (stereo not given) [Cortexolone] | 99.3
74 | Nc1c2c(nc3ccccc13)CCCC2O.O=C(O)C=CC(=O)O (stereo not given) [Hydroxytacrine] | 101
75 | CC(CN1c2ccccc2Sc2ccccc21)N(C)C.Cl (stereo not given) [Promethazine hydrochloride] | 96.9
76 | N#Cc1c(O)c2c(-c3ccc(-c4ccccc4O)cc3)csc2[nH]c1=O | 92.5
77 | Cn1c(=O)c2[nH]c(-c3ccccc3)nc2n(C)c1=O [1,3-Dimethyl-8-phenylxanthine] | 110
78 | O=C(Nc1cccc2c(=O)cc(-c3nn[nH]n3)oc12)c1ccc(OCCCCc2ccccc2)cc1 [Pranlukast] | 110
79 | COc1ccc(C(=O)Nc2sc3c(c2C(N)=O)CCCC3)cc1OC [Flt-3 Inhibitor] | 105
80 | C#CCN1C(C)=C(C(=O)OC)C(c2cccc([N+](=O)[O-])c2)C(C(=O)OCC)=C1C (stereo not given) | 107
